A selection: hits, their analogues and other compounds. The true share with any hit is near 1.5%.
Six1-Eya2 blk: Six1/Eya2 interaction inhibition. AlphaScreen GST-Six1/His-Eya2 binding, biochemical; hits give low values. activity change, % (no concentration beside the values). 360,000 tested, 0.56% active; in the data active = activity change below about -65%; inconclusive = mostly about -30% to -63%
Target sequence (O00167 whole entry, looked up): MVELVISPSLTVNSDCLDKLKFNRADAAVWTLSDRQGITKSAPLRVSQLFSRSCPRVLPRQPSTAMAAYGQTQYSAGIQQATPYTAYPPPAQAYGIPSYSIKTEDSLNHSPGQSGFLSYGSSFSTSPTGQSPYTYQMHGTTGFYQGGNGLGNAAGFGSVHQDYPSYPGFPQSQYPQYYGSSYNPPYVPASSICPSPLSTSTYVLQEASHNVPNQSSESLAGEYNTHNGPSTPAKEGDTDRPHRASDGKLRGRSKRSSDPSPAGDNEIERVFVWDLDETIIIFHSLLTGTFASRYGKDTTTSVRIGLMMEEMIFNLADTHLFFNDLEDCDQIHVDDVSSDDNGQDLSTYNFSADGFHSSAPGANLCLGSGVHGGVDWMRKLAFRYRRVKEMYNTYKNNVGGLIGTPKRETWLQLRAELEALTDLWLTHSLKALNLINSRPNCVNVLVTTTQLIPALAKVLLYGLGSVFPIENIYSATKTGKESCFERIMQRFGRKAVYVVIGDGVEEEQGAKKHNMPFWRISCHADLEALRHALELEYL
Target sequence (Q15475 whole entry, looked up): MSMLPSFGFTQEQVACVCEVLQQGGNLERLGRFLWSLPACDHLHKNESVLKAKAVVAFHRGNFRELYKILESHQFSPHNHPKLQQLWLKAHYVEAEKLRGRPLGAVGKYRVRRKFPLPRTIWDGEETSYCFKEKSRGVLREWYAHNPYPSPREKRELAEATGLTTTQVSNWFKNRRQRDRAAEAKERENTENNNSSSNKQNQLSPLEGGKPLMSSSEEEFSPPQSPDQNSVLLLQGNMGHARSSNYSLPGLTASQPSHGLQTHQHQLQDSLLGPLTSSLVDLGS
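Homogeneous AlphaScreen proximity assay pairing GST-Six1 with His-tagged Eya2 (added as 5X mix: 250 nM and 500 nM) in 50 mM Tris pH 8.0, 300 mM NaCl, 1 mM TCEP. Glutathione donor and nickel acceptor beads; 1 h, 37 °C, dark.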
TrxR1 substrate: rat thioredoxin reductase 1 substrate activity. Potency, µM (highest dose often 114 µM), inactives show top-dose activity change, negative = substrate turnover. AID 588456. 390,000 tested, 0.01% active. O89049. purified TrxR1 substrate turnover, NADPH consumption readout; also: potency is read from the fitted curve at half-maximal effect; nearly all actives have a fitted effect of over 50% in size
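Rat TrxR1, dispensed at 90 nM, was prereduced with 400 uM NADPH (final) for 5 min at ~22 deg C, then incubated with compound 15 min before 400 uM selenite. A first-read NADPH fluorescence drop versus no-compound background flagged substrates.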
rTrxR1 inhibitor: blocks rat thioredoxin reductase 1 | Potency, µM (doses to about 114 µM), inactives show at the top dose activity change, negative = inhibition, most hits filed as inhibitors | AID 588453 | O89049 | recombinant rTrxR1, NADPH fluorescence consumption, selenite substrate | 390,000 tested, 1% active; also: potency is read from the fitted curve at half-maximal effect; nearly all actives have a fitted effect of over 65% in size
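Rat TrxR1 (90 nM in the dispensed reagent) was pre-reduced with 400 uM NADPH for 5 min at room temperature, then incubated with compound for 15 min. After 400 uM selenite was added, NADPH fluorescence (Ex 340/Em 450 nm) was followed for 8 min.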
GALK inh: inhibitors of human galactokinase | P51570 | Purified GALK, Kinase-Glo residual ATP luminescence | Potency, µM (series often up to 57.5 µM), without a hit: at the highest dose activity change, negative = inhibition, most hits filed as inhibitors | 270,000 tested, 0.007% active; also: potency is read from the fitted curve at half-maximal effect
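5 nM enzyme, 35 uM ATP, 100 uM galactose, 20 mM HEPES pH8.0, 5 mM MgCl2; 1 h RT; residual ATP by Kinase-Glo Plus luminescence, qHTS format.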
Eya2 inh: Eya2 (human) phosphatase inhibition | O00167 | recombinant Eya2, OMFP fluorescence dephosphorylation (OMFP is methylfluorescein phosphate) | Potency, µM (series often up to 76.9 µM), for inactives: at the highest dose activity, negative = inhibition, most hits filed as inhibitors | 330,000 tested, 0.006% active | AID 488837; also: potency is read from the fitted curve at half-maximal effect
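Eya2 protein (added as 0.2 uM solution) was preincubated with compound for 10 min at ambient temperature in 50 mM HEPES pH 7.5, 50 mM NaCl, 5 uM MgCl2, 0.05% BSA, 1 mM DTT. OMFP (added at 50 uM) then reacted 10 min; fluorescence read at 485/525 nm.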
CtBP-E1A blk: blocks the CtBP interaction with E1A | AlphaScreen GST-E1A/His-CtBP binding, 1536-well; hits give low values | activity change, % (concentration not given with the values) | 340,000 tested, 0.49% active | AID 651724; in the data active = activity change below about -65%; inconclusive = mostly about -30% to -63%
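GST-E1A and His-tagged CtBP (125 nM each as 5X stock) were preincubated with pin-transferred compound for 2 h at 37 °C in the dark, then glutathione donor and nickel acceptor beads were added for 1 h before AlphaScreen reading.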
* marks the source's active call; other numbers are inactive results; ? = inconclusive; . = no result given; ! = not active in a repeat; [ ] = another dose, or the depositor's remark. Unless noted, calls follow the shape of the dose curve; as a rule, active = well fitted curve in the direction sought with a large enough effect; inconclusive = small, poorly fitted or top-dose-only effect, or another doubt; inactive = no such curve, though single readings can be large; an effect the other way counts as inactive or inconclusive. % is scaled to controls: 0 for no effect and ±100 for the full control effect.

SMILES | Six1-Eya2 blk | TrxR1 substrate | rTrxR1 inhibitor | GALK inh | Eya2 inh | CtBP-E1A blk
CCS(=O)(=O)c1cc([N+](=O)[O-])c(Sc2ccccc2NC(C)=O)s1 | 6 | 10%[57.1 µM] | 8.9µM* | . | 5% | 8
O=C1CNC(=O)/C1=C\c1ccc(O)cc1 | 4 | ? | 20µM* | 1% | -2% | 3
Cc1cc(C(=O)N/N=C/c2cccs2)n[nH]1 | -6 | 2%[57.1 µM] | 2%[57.1 µM] | 4% | -8% | 4
CC1=NN(c2nc3ccccc3[nH]2)C(=O)C1Cc1ccccc1 (stereo not given) | -91* | 4% | -1%[11.4 µM] | -2% | 11% | -81*
COc1cc2nc(N3CCCCC3)nc(NC3CCN(C)CC3)c2cc1OC | . | 97% | ? | . | . | .
O=C(O)c1ccc(N=Nc2c(O)ccc3ncccc23)cc1 | -94* | -9%[57.1 µM] | -13%[57.1 µM] | 1% | ? | .
Cc1cc(/C=N/NC(=O)c2cccc(N(C)C)c2)c(C)n1-c1cc(C(=O)O)cc(C(=O)O)c1 | -67* | -24%[57.1 µM] | -20%[57.1 µM] | -2% | ? | ?
COc1cc2[nH]c(=O)n(CCCCCC(=O)N3CC=C(c4ccccc4)CC3)c(=O)c2cc1OC | ? | 23%[57.1 µM] | 30%[57.1 µM] | 0% | -22% | -93*
O=C(O)Cc1ccc(O)c(O)c1 | 3 | 9%[57.1 µM] | 7.5µM* | 0% | 3% | 15
COc1ccc2c(c1)CCc1c(C(=O)N3CCCc4ccccc43)noc1-2 | -9 | -9% | -19% | 0% | -18% | -6
CCOC(=O)Cc1csc(NC(=O)Nc2ccc(OC(F)(F)F)cc2)n1 | -13 | 4%[57.1 µM] | 12%[57.1 µM] | -1% | 9% | 4
CS(=O)(=O)c1ccc(C(=O)OCc2nnc(-c3ccccc3)o2)cc1[N+](=O)[O-] | -9 | 5% | 1µM* | 4% | -3% | -13
CCc1ccc2c(c1)c(=O)c(C(=O)c1ccccc1)cn2CC(=O)Nc1ccc(C)c(Cl)c1 | . | -5% | 5% | . | . | .
CCOc1ccc(C(c2c(O)cc(C)n(Cc3ccco3)c2=O)N2CCN(C)CC2)cc1 (stereo not given) | . | 2%[57.1 µM] | ? | . | . | .
CC(=O)c1ccc(NC(=O)c2sc(-n3nc(C)c(Cc4ccc5c(c4)OCO5)c3C)nc2C)cc1 | . | 21% | 38% | . | . | .
COc1cc(OC)cc(C(=O)Nc2ccc(NC(=O)c3ccco3)c(C)c2)c1 | -1 | -3% | 25µM* | 18% | -5% | -3
Cc1ccc(C(=O)Oc2oc(-c3ccco3)nc2C=Nc2ccc(Cl)cc2)cc1 | -1 | -2% | 1.8µM* | -5% | 0% | 1
O=C(CCS(=O)(=O)c1ccccc1)Nc1ccccn1 | 9 | -3%[57.1 µM] | -9%[57.1 µM] | 1% | 7% | 4
COc1ccc(N(CC(=O)Nc2cc(Cl)ccc2OC)S(=O)(=O)c2c(C)[nH]c(=O)[nH]c2=O)cc1 | -90* | 1% | 18% | -13% | -1% | -95*
O=S(=O)(Nc1cccc(-c2cn3cccnc3n2)c1)c1ccc(-c2ccccc2)cc1 | ? | 47%[57.1 µM] | -4%[57.1 µM] | 1% | -15% | ?
Nc1nonc1C(=O)NCCNCc1ccc(Cl)c(Cl)c1 | . | 4%[11.4 µM] | 6% | . | . | .
CCOC(=O)C1=C(C)N(c2ccc(C)cc2)C(=O)/C1=C\c1ccc(O)c(OC)c1 | -16 | 4% | 18µM* | -1% | -13% | -9
O=C(c1ccccc1)c1nn(-c2ccccc2)c(=O)cc1C(F)(F)F | ? | -12%[57.1 µM] | 6%[57.1 µM] | -1% | -13% | -75*
Cc1ccc(N2CC(c3nnc(Cc4ccc(F)cc4Cl)o3)CC2=O)cc1 (stereo not given) | . | 3% | 9% | . | . | .
CC(C)CC(=O)/C=C/n1c(=S)oc2ccccc21 | -9 | -12% | 6.3µM* | -1% | 0% | -2
SMILES | Six1-Eya2 blk | TrxR1 substrate | rTrxR1 inhibitor | GALK inh | Eya2 inh | CtBP-E1A blk
O=C(N/N=C/c1ccccn1)c1sc2ccccc2c1Cl | ? | -10% | -9% | -1% | -6% | .
COc1ccccc1C(=O)Nc1ccc2c(c1)nc1n2CCN(Cc2ccccc2)C1 | -24 | 5%[57.1 µM] | 9%[57.1 µM] | 2% | -3% | -14
COc1ccc(CCn2c(=N)c(C(=O)NCc3ccco3)cc3c(=O)n4ccccc4nc32)cc1 | -75* | -2% | -34% | 2% | 4% | -83*
CC1=NOC(=O)/C1=C/c1ccc(-c2ccc(Cl)cc2)o1 | . | . | . | -9% | 4% | .
O=C1c2ccccc2C(=O)c2c(NCc3cccnc3)cccc21 | ? | -16% | -17% | . | -3% | -8
COc1ccccc1NC(=O)C1=C(C)NC2=C(C(=O)CC(c3ccc(OC)c(OC)c3)C2)C1c1coc2ccccc2c1=O (stereo not given) | -78* | 1% | 6% | . | -11% | -20
O=C(CCc1ccccc1)NC(c1cccs1)c1cc(Cl)c2cccnc2c1O (stereo not given) | -2 | 4%[57.1 µM] | 7%[57.1 µM] | 1% | -9% | 24
Cn1cnc([N+](=O)[O-])c1Oc1cccc(O)c1 | 1 | -11% | 25µM* | 0% | -5% | 2
Cc1nc2ccc(C(=O)N/N=C/c3ccccc3O)cc2[nH]1 | -80* | -2% | 0% | -2% | -13% | -88*
COc1ccc(C2=Nn3c(nnc3-c3ccc(OC)cc3)SC2)cc1 | -18 | -6% | -1% | -1% | 0% | -28
O=C(Nc1ccc(F)cc1)c1nc[nH]c1C(=O)O | -77* | 3% | 4% | -2% | -2% | .
Cc1nc2scc(-c3ccccc3)c2c(=O)n1N=C1C=CC(=O)C=C1 | -10 | 4%[57.1 µM] | 3.2µM* | -1% | 1% | -6
O=C(Nc1cccc(S(=O)(=O)NC2=NCCCCC2)c1)c1cc(-c2ccco2)nc2ccccc12 | -26 | 13% | 50µM* | -6% | 16% | -2
COc1ccc(C(NC(=O)c2cccnc2)c2cc(Cl)c3cccnc3c2O)cc1OC (stereo not given) | -91* | -7% | 3% | 0% | 4% | -92*
CCN1/C(=C\C(=S)Nc2ccccc2)Sc2ccccc21 | ? | -6%[57.1 µM] | 17%[57.1 µM] | -1% | 7% | -1
O=S(=O)(c1nccs1)N1CCN(c2nc(-c3cccs3)nc3ccccc23)CC1 | . | 9% | 18% | . | . | .
O=C(C1CC1)N1CCc2cc(Br)cc(S(=O)(=O)N3CCN(c4cccc(C(F)(F)F)c4)CC3)c21 | . | 12%[2.29 µM] | 26% | . | . | .
C#CCn1cnc2c(cnn2-c2ccc(F)cc2)c1=O | . | 0% | 5% | . | . | .
CC(C)(C)c1n[nH]c(=S)n(/N=C/c2cccs2)c1=O | -16 | -7% | -17% | 4% | -2% | -3
O=C(N/N=C/c1ccccn1)c1ccc(Cl)cc1 | ? | 1% | 4% | 7% | -7% | ?
